Source: PubChem (The Scripps Research Institute Molecular Screening Center)
Rows were chosen to be rich in hits. Some 4.1% of all compounds tested hit in one or more screens of this group.
hcDAF-12 act – H. contortus DAF-12 activation, primary screen. HEK293 hcDAF-12 lit1-tk-luc reporter, luminescence; 0% DMSO, 100% Δ7-dafachronic acid. activation, % at 6.8 µM. hit rate 1.4% among 370,000. AID 652067;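 active means activation above the mean of all tested compounds plus 3 SD, cut at about 5.5% in these data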
ssDAF12 agonist – S. stercoralis DAF-12 activation, primary screen; HEK293 ssDAF-12/GRIP1 lit1-tk-luc reporter, luminescence; % of 3 µM dafachronic acid response; activation, % at 6.8 µM; hit rate 1% among 370,000; AID 652126;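 active means activation above the mean over all tested compounds plus 3 SD, cut at about 0.9% in these data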
hgDAF12 agonist – activates the H. glycines DAF-12 receptor ligand-binding domain; HEK293 GAL4-hgDAF12 UAS-luciferase reporter, agonist luminescence; normalized to butyrate control; activation, % at 6.8 µM; hit rate 1.8% among 370,000; AID 687014;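 active means activation above a cutoff set at the mean of all screened compounds plus 3 SD, cut at about 10% in these data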
DAX1 inh-1 – blocks DAX1 repression of SF-1 activated StAR promoter. HEK293T StAR-luciferase reporter, SF-1/DAX-1 repression relief. inhibition, % at 6.8 µM. hit rate 1.1% among 370,000;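 active means inhibition above the mean over all tested compounds plus 3 SD, cut at about 3.6% in these data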;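 further: higher inhibition means more luminescence from relief of DAX-1 repression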
DAX1 inh-2 – inhibitors of human orphan nuclear receptor DAX1 (NR0B1). P51843. HEK293 Gal4-DAX1 luciferase reporter, luminescence. inhibition, % at 6.75 µM. hit rate 0.99% among 340,000;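 active means inhibition above the mean over all tested compounds plus 3 SD, cut at about 4.2% in these data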;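 further: inhibition shows as a rise in luminescence from relieved DAX1 repression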
Target sequence (P51843 207-470 limits assumed): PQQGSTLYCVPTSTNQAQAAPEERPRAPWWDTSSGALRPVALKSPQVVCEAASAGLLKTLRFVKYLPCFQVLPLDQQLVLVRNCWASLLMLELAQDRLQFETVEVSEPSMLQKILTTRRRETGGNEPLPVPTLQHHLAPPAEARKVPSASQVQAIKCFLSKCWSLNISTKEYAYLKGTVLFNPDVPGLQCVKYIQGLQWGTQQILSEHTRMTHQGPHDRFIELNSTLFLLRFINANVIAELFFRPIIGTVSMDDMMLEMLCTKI
DAX1 conf – NR0B1 (human) inhibition, confirmation; shares compounds with DAX1 inh-1; HEK293T StAR-promoter luciferase reporter, SF-1/DAX-1 repression; inhibition, % at 6.8 µM; hit rate 87% among 2,400;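 active means inhibition above the average of every tested compound plus 3 SD, cut at about 3.8% in these data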;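 further: active compounds raise luminescence by relieving repression of the StAR reporter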
SF1 mutant ctr – nonselective inhibitor or artifact in SF-1 mutant DAX1 counter-screen; hit rate 78% among 2,400; shares compounds with DAX1 inh-1; HEK293 StAR-luciferase, SF-1 AF2 mutant, luminescence; inhibition, % at 6.8 µM;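 active means inhibition above the mean of all tested compounds plus 3 SD, cut at about 3% in these data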
LXR ag – activates human LXR-beta, counter-screen for hcDAF-12 agonists; 3,400 tested, under 10 active; AID 743027; shares compounds with hcDAF-12 act; HEK293 Gal4-LXR tk-luc reporter, luminescence, 24 h; normalized: DMSO 0%, positive control 100%; activation, % at 6.8 µM;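 active means mean percent activation of the reporter above a cutoff set as the average over tested compounds plus their standard deviation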
Target sequence (P55055 whole entry, looked up, the tested form may be a part): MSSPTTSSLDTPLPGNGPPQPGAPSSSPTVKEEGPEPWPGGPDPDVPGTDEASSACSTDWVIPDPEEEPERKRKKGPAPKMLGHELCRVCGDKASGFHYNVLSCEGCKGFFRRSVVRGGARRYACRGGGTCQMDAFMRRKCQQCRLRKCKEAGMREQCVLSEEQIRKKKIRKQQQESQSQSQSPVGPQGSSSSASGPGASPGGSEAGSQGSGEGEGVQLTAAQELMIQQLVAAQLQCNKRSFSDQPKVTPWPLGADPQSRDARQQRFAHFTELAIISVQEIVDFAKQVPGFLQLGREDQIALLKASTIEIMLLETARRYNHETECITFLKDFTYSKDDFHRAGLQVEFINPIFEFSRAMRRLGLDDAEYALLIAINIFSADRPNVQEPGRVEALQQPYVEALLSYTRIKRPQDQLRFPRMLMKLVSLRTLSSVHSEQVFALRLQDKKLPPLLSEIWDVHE
hcDAF12 conf – confirmation of H. contortus DAF-12 agonists | HEK293 hcDAF-12 lit1-tk-luc reporter, luminescence; % of Δ7-dafachronic acid response | AID 743032 | activation, % at 6.8 µM | hit rate 61% among 3,400 | shares compounds with hcDAF-12 act;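 active means mean activation across triplicate tests above the threshold derived from the earlier primary screen, cut at about 5.5% in these data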
hgDAF12 conf – hgDAF-12 agonism, confirmation assay | shares compounds with hgDAF12 agonist | HEK293 GAL4-hgDAF12 luciferase reporter, agonist mode; percent of butyrate response | activation, % at 6.8 µM | hit rate 80% among 3,300 | AID 743050;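 active means mean activation over triplicate wells above the hit cutoff derived from the earlier primary screen, cut at about 11% in these data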
LXRb DAF12 ctr – counter-screen for DAF-12 agonists: agonists of human LXR-beta; activation, % at 6.8 µM; shares compounds with hgDAF12 agonist; AID 743051; 3,300 tested, under 10 active; HEK293 Gal4-LXR luciferase reporter, 24 h;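 active means mean activation of the triplicate above a set limit carried over from the primary screen, none filed active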
Each line names hits and unclear results; the compound was inactive in the other large screens (follow-up assays come after a bar, where shown); ! = not active in a repeat.

Cc1cccn2cc(-c3ccc(Cl)cc3)nc12	hcDAF-12 act 18, ssDAF12 agonist 2.6, hgDAF12 agonist 16, DAX1 inh-1 9.3 | DAX1 conf 11 | SF1 mutant ctr 4.0 | LXR ag inactive | hcDAF12 conf 18 | hgDAF12 conf 18 | LXRb DAF12 ctr inactive
O=C(/C=C/c1ccccc1)Nc1ccc2c(c1)OCCO2	hgDAF12 agonist 18, DAX1 inh-1 7.4 | DAX1 conf 14 | SF1 mutant ctr 6.5 | hgDAF12 conf 23 | LXRb DAF12 ctr inactive
COc1ccccc1/C=C/C(=O)Nc1ccc2c(c1)CCC2	hcDAF-12 act 6.7, ssDAF12 agonist 1.4, hgDAF12 agonist 16, DAX1 inh-1 5.2 | DAX1 conf 7.7 | SF1 mutant ctr 7.5 | LXR ag inactive | hcDAF12 conf 6.6 | hgDAF12 conf 19 | LXRb DAF12 ctr inactive
COc1cccc(/C=C/C(=O)Nc2cccc(C(C)=O)c2)c1OC	none
CCN(CC)c1ccc(NC(=O)CSc2nnc(-c3ccc(Cl)cc3)n2Cc2ccco2)cc1	none (no result: DAX1 inh-2)
CCOc1ccc2oc(C(=O)Nc3cc(C)ccn3)c(C)c2c1	hgDAF12 agonist 14, DAX1 inh-1 13 | DAX1 conf 11 | SF1 mutant ctr 5.0 | hgDAF12 conf 17 | LXRb DAF12 ctr inactive
CCN1CCN(C(=O)c2ccc3c(Cl)c4c(nc3c2)CCCC4)CC1	none
Cc1cccc(-c2noc(-c3csc([C@@H]4C[C@H](O)[C@@H](CO)O4)n3)n2)c1	hgDAF12 agonist 18.3, DAX1 inh-1 9.8 (no result: DAX1 inh-2) | DAX1 conf 16.0 | SF1 mutant ctr 9.5 | hgDAF12 conf 19.5 | LXRb DAF12 ctr inactive
COC(=O)[C@]12C[C@H](CC(=O)NCC3CCCCC3)C(=O)N(CCC3=CCCCC3)C1=C[C@H](COCc1ccccc1)O[C@@H]2C	none (no result: DAX1 inh-2)
O=C(OCCCN1CCC2(CCCCC2)C1=O)c1ccccc1	none (no result: DAX1 inh-2)
c1ccc(-c2cccc(CNc3nc(-c4ccccn4)nnc3-c3ccccc3)c2)cc1	none (no result: DAX1 inh-1, DAX1 inh-2)
O=C(OCc1cn(Cc2c(F)cccc2F)nn1)N1CCOCC1	none (no result: DAX1 inh-2)
CC1CCCN(C(=O)c2cc3c(=O)n4ccccc4nc3s2)C1 (stereo not drawn)	none
O=C(CCCc1ccccc1)Nc1ccc2c(c1)OCCO2	hcDAF-12 act 8.2, hgDAF12 agonist 22, DAX1 inh-1 6.1 | DAX1 conf 9.0 | SF1 mutant ctr 4.9 | LXR ag inactive | hcDAF12 conf 9.1 | hgDAF12 conf 15 | LXRb DAF12 ctr inactive
C(=C\c1ccccc1)/C=N/Nc1nc2ccccc2s1	hcDAF-12 act 16.5, ssDAF12 agonist 2.2, hgDAF12 agonist 19.3, DAX1 inh-1 5.3, DAX1 inh-2 5.7 | DAX1 conf 13.7 | SF1 mutant ctr 10.7 | LXR ag inactive | hcDAF12 conf 9.6 | hgDAF12 conf 20.1 | LXRb DAF12 ctr inactive
Cn1c(-c2ccccc2)n[nH]c1=S	none
Clc1ccc(/C=C/c2nc3ccccc3[nH]2)cc1	hcDAF-12 act 7.7, hgDAF12 agonist 13.6, DAX1 inh-1 4.5 | DAX1 conf 11.1 | SF1 mutant ctr 5.8 | LXR ag inactive | hcDAF12 conf 8.9 | hgDAF12 conf 13.2 | LXRb DAF12 ctr inactive
CCOC(=O)[C@]12CCCCC/C=C\1N(CCc1ccc(Cl)cc1)C(=O)[C@H]2CC(=O)NCCCOC	none (no result: DAX1 inh-2)
O=Nc1c2cc(-c3ccccc3)[nH]nc-2c2ccccc12	hcDAF-12 act 20, ssDAF12 agonist 2.7, hgDAF12 agonist 23, DAX1 inh-1 5.8 | DAX1 conf 5.4 | SF1 mutant ctr inactive | LXR ag inactive | hcDAF12 conf 19 | hgDAF12 conf 12 | LXRb DAF12 ctr inactive
CCCCNc1c(-c2ccc(SC(C)CC)cc2)nc2ccccn12 (stereo not drawn)	hcDAF-12 act 6.7!, ssDAF12 agonist 2.6!, hgDAF12 agonist 10.9, DAX1 inh-1 5.3! | DAX1 conf 6.3 | SF1 mutant ctr 3.4 | LXR ag inactive | hcDAF12 conf inactive | hgDAF12 conf 15.5 | LXRb DAF12 ctr inactive
N#CCS(=O)(=O)c1cccc[n+]1[O-]	none (no result: DAX1 inh-2)
O=C(OC12CCCN(C1)/C(=C/c1cccc(Cl)c1)C2)c1ccno1 (stereo not drawn)	none (no result: DAX1 inh-2)
CCOC(=O)c1cnc(SCc2ccccc2)nc1N	hgDAF12 agonist 16, DAX1 inh-1 5.4 | DAX1 conf 10 | SF1 mutant ctr 6.6 | hgDAF12 conf 16 | LXRb DAF12 ctr inactive
O=C(CSc1nnc(-c2csc3c2CCCC3)o1)Nc1ccccc1	hcDAF-12 act 14.3, ssDAF12 agonist 2.1, hgDAF12 agonist 17.7, DAX1 inh-1 10.4 | DAX1 conf 19.1 | SF1 mutant ctr 7.2 | LXR ag inactive | hcDAF12 conf 18.9 | hgDAF12 conf 16.0 | LXRb DAF12 ctr inactive
C[C@@H]1CN([C@@H](C)CO)C(=O)CCCn2cc(nn2)CO[C@H]1CN(C)C(=O)Nc1ccnc(N2CCOCC2)c1	none (no result: DAX1 inh-2)
CNS(=O)(=O)c1cccc(C(=O)NCC2(N3CCOCC3)CCCCC2)c1	none
CNC(=O)c1ccsc1NC(=O)c1sc2ccccc2c1Cl	none
COc1ccc(C(=O)COC(=O)c2ccc(N(C)C)cc2)cc1	none
CNC(=O)N/N=C(\N)c1ccccn1	none
COc1ccc(NC(=O)Nc2cc(C)ccn2)cc1	hcDAF-12 act 7.3, hgDAF12 agonist 19, DAX1 inh-1 5.0 | DAX1 conf 17 | SF1 mutant ctr 8.2 | LXR ag inactive | hcDAF12 conf 8.9
C[C@H](O)[C@@H]1CN2CCc3ccc(N4CCOCC4)cc3[C@@H]2C[C@@H]1N(C)C(=O)c1cccc(Cl)c1	none (no result: DAX1 inh-2)
COc1cc2c(cc1OC)C(SC)=NC1(CCCC1)C2	none
O=C(Nc1ccc(N2CCCC2)c(Cl)c1)c1ccccc1F	hgDAF12 agonist 22, DAX1 inh-1 5.1 | DAX1 conf 14 | SF1 mutant ctr 4.8 | hgDAF12 conf 16 | LXRb DAF12 ctr inactive
COc1ccc(OCc2cc(C(=O)N3CCOCC3)no2)c(Cl)c1	hgDAF12 agonist 13, DAX1 inh-1 7.4 | DAX1 conf 9.8 | SF1 mutant ctr 7.5 | hgDAF12 conf 15 | LXRb DAF12 ctr inactive
